Results taken from PubChem BioAssay (EPA / NIEHS).
Inconclusive results are not listed. Calls of active or inactive are those of the source. Rule for the calls, unless noted: active = hit-call score of the fitted dose curve at least 0.9, where 1 is the maximum; inconclusive = response in the unintended direction; inactive = score below 0.9.

What was measured:
[1] = read-out: Cytochrome P450 2C9 (Homo sapiens) (UniProt P11712); experiment: CLD_CYP2C9_48hr: CellzDirect (CLD) Gene Expression Assay for xenobiotic metabolism (CYP2C9) at 48 hours (AID 2283701; active = hit-call score of the fitted dose curve at least 0.9, where 1 is the maximum; inactive = score below 0.9)
Method in brief: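 Primary human hepatocytes (two donor preparations) dosed daily for two days with test chemicals, 0.2% DMSO vehicle; harvested at 48 h. mRNA induction quantified by qNPA chemiluminescence, fitted for gain of signal against DMSO baseline; cytotoxicity annotated from phase-contrast morphology.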

[2] = read-out: xenobiotic metabolism (CYP1A2), CYP1A2 (gene 1544); experiment: CLD_CYP1A2_48hr: CellzDirect (CLD) Gene Expression Assay for xenobiotic metabolism (CYP1A2) at 48 hours (AID 2283703)
Method in brief: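 Primary human hepatocytes from two donor preparations were dosed daily for two days at multiple concentrations in 0.2% DMSO vehicle. CYP1A2 mRNA was measured at 48 hours by chemiluminescent quantitative nuclease protection assay, with gain of signal fitted versus DMSO and cytotoxicity annotated from morphology.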

[3] = read-out: Broad substrate specificity ATP-binding cassette transporter ABCG2 (Homo sapiens) (UniProt Q9UNQ0); experiment: CLD_ABCG2_48hr: CellzDirect (CLD) Gene Expression Assay for ABC Transporter (ABCG2) at 48 hours (AID 2283704);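 for AC50: potency for induction of ABCG2 mRNA above the DMSO baseline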
Method in brief: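 Primary human hepatocytes from two donors, dosed daily for 2 days, 0.2% DMSO vehicle, several concentrations. ABCG2 mRNA at 48 h by qNPA chemiluminescence, gain fitted versus DMSO; cytotoxicity flagged by morphology.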

[4] = read-out: Glyceraldehyde-3-phosphate dehydrogenase (Homo sapiens) (UniProt P04406); experiment: CLD_GAPDH_48hr: CellzDirect (CLD) Gene Expression Assay for Baseline Control (Glyceraldehyde 3-phosphate dehydrogenase) at 48 hours (AID 2283706);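 note: active means higher GAPDH mRNA than DMSO vehicle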
Method in brief: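 Primary human hepatocytes dosed daily for two days with fresh chemical at multiple concentrations, 0.2% DMSO vehicle; GAPDH mRNA measured at 48 h by quantitative nuclease protection assay with chemiluminescence, fitted upward relative to DMSO as background control.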

[5] = read-out: organic anion transporter (SLCO1B1), SLCO1B1 (gene 10599); experiment: CLD_SLCO1B1_48hr: CellzDirect (CLD) Gene Expression Assay for organic anion transporter (SLCO1B1) at 48 hours (AID 2283707)
Method in brief: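 Primary human hepatocytes from two donor preparations dosed daily for two days with multiple concentrations, 0.2% DMSO vehicle. SLCO1B1 mRNA at 48 h by quantitative nuclease protection assay, chemiluminescence; gain-of-signal fitted versus DMSO.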

[6] = read-out: glucuronosyltransferase (UGT1A1), UGT1A1 (gene 54658); experiment: CLD_UGT1A1_48hr: CellzDirect (CLD) Gene Expression Assay for glucuronosyltransferase (UGT1A1) at 48 hours (AID 2283709);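 note: actives increase expression relative to DMSO so potency refers to induction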
Method in brief: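 Human primary hepatocytes dosed daily for two days (0.2% DMSO vehicle), harvested at 48 h. UGT1A1 mRNA induction measured by quantitative nuclease protection assay with chemiluminescence; gain of signal versus DMSO; cytotoxicity flagged from morphology.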

[7] = read-out: sulfotransferase (SULT2A), SULT2A1 (gene 6822); experiment: CLD_SULT2A_48hr: CellzDirect (CLD) Gene Expression Assay for sulfotransferase (SULT2A) at 48 hours (AID 2283710);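 note: hits raise SULT2A1 transcript above the 0.2% DMSO vehicle baseline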
Method in brief: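 Primary human hepatocytes (two donor preparations) dosed daily for two days with chemicals at multiple concentrations, vehicle 0.2% DMSO; SULT2A1 mRNA induction at 48 h by quantitative nuclease protection assay, chemiluminescent read-out, fitted for gain of signal versus DMSO.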

[8] = STM_H9_CystineISnorm_perc: Stemina devTOX quickPredict H9 human embryonic stem cell (hESC)-based Assay for Cystine (CYSS) Metabolite Biomarker, Normalized (AID 2283713; active = hit-call score of the fitted dose curve at least 0.9, where 1 is the maximum; inactive = score below 0.9)
Method in brief: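 H9 hESC, pluripotent; compound 72h, re-dosed q24h with medium change. Last-24h medium → 40% acetonitrile deproteinization → UPLC-HRMS. CYSS area / C13-CYSS standard, then % of 0.1% DMSO median.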

[9] = Tanguay_ZF_120hpf_ActivityScore_legacy: (Legacy) Oregon State University Tanguay Lab 120 Hour Post-fertilization zebrafish Assay Score for Activity (AID 2283742);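 for AC50: dechorionated Tropical 5D wild-type zebrafish embryos held singly per well; static exposure from 6 hpf until 120 hpf at 28 °C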
Method in brief: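 Embryos are staged, enzymatically dechorionated at 4 hpf, placed individually at 6 hpf, then held in test chemical (0.64% DMSO) at 28C until 120 hpf. Mortality and malformations are scored by brightfield, with non-mortality endpoints skipped for dead embryos.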

[10] = read-out: xenobiotic metabolism (CYP1A1), CYP1A1 (gene 1543); experiment: CLD_CYP1A1_48hr: CellzDirect (CLD) Gene Expression Assay for xenobiotic metabolism (CYP1A1) at 48 hours (AID 2283705)
Method in brief: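 Primary human hepatocytes from two donors dosed daily for two days at multiple concentrations, 0.2% DMSO vehicle; CYP1A1 mRNA induction at 48 h by qNPA chemiluminescence. Cytotoxicity noted by phase-contrast morphology.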

[11] = read-out: HMG-CoA synthase (HMGCS2), HMGCS2 (gene 3158); experiment: CLD_HMGCS2_48hr: CellzDirect (CLD) Gene Expression Assay for HMG-CoA synthase (HMGCS2) at 48 hours (AID 2283711)
Method in brief: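 Primary human hepatocytes from two donors dosed daily for two days, 0.2% DMSO vehicle. HMGCS2 mRNA measured 48 h after dosing by quantitative nuclease protection assay with chemiluminescent read-out; induction fitted relative to DMSO, cytotoxicity flagged by microscopy.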

[12] = CEETOX_H295R_MTT_cell_viability: Viability Assessment in the CeeTox HT-H295R MTT Assay (AID 2283718; active = hit-call score of the fitted dose curve at least 0.9, where 1 is the maximum; inactive = score below 0.9;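 for AC50: curve fitted both ways so AC50 may mark viability loss or gain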)
Method in brief: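 MTT reduction (0.5 mg/ml, 4 h at 37 C; absorbance at 570 and 650 nm) gave viability as background-corrected percent change versus controls. H295R cells had 48 h forskolin (10 uM) prestimulation, then 48 h chemical exposure at 0.1% DMSO.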

[13] = read-out: Cytochrome P450 2B6 (Homo sapiens) (UniProt P20813); experiment: CLD_CYP2B6_48hr: CellzDirect (CLD) Gene Expression Assay for xenobiotic metabolism (CYP2B6) at 48 hours (AID 2283699);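 note: actives raise transcript level above DMSO so potency reflects induction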
Method in brief: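 Primary human hepatocytes dosed daily for two days over multiple concentrations, 0.2% DMSO vehicle; CYP2B6 mRNA quantified at 48 h by qNPA chemiluminescence. Induction fitted as gain of signal versus DMSO; cytotoxicity annotated by morphology.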

[14] = read-out: alkyl and aryl transferase (GSTA2), GSTA2 (gene 2939); experiment: CLD_GSTA2_48hr: CellzDirect (CLD) Gene Expression Assay for alkyl and aryl transferase (GSTA2) at 48 hours (AID 2283708);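 note: active means mRNA induction above DMSO vehicle baseline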
Method in brief: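 Primary human hepatocytes dosed daily for two days (0.2% DMSO vehicle), harvested at 48 h. GSTA2 mRNA induction measured by quantitative nuclease protection assay with chemiluminescent imaging, fitted for gain of signal relative to DMSO.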

[15] = system: Thyroperoxidase (TPO), gene 445522; experiment: CCTE_Simmons_GUA_TPO: CCTE's Guaiacol Assay for Thyroperoxidase (TPO) Inhibition, Simmons Lab (AID 2283750)
Method in brief: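 Porcine thyroid microsomes (25 ug) in 200mM potassium phosphate, preincubated 30 s at 37C with compound (8 concentrations, 5 nM–87.5 uM) and 35mM guaiacol; 1mM H2O2 starts reaction. Absorbance change at 450nm over first 80 s; loss of signal versus DMSO, three replicates.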

[16] = STM_H9_OrnCyssISnorm_ratio: Stemina devTOX quickPredict H9 human embryonic stem cell (hESC)-based Assay for Ornithine (ORN):Cystine (CYSS) Ratio (AID 2283714)
Method in brief: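 Steps: H9 hESCs in pluripotent state dosed 72h, medium plus compound renewed every 24h; conditioned medium from the final 24h deproteinized in 40% acetonitrile; ORN and CYSS quantified by UPLC-HRMS with C13 spike-ins; ratio relative to vehicle.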

[17] = ArunA_CellTiter_hNC: Viability Assessment in the ArunA Biomedical's Oris Neural Crest (hNC) Cell Migration Assay (AID 2283752)
Method in brief: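 Cell titer was measured with the CellTiter Aqueous One reagent after 72 h of chemical dosing. Cells were H9-derived embryonic neural crest stem cells seeded on Matrigel, 60,000 per well, and given 16 h at 37C beforehand.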

[18] = ArunA_CellTiter_hNP: Viability Assessment in the ArunA Biomedical's Oris Neural Crest (hNC) Cell Migration Assay (AID 2283753)
Method in brief: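 H9-derived hNP1 neuroprogenitors, 60,000/well on Matrigel, cultured 16 h, then 72 h chemical exposure in test medium. Cell titer via CellTiter Aqueous One; positive-direction fit vs DMSO.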

Measured: AC50

Broad substrate specificity ATP-binding cassette transporter ABCG2 (Homo sapiens), sequence (Q9UNQ0 whole entry, looked up): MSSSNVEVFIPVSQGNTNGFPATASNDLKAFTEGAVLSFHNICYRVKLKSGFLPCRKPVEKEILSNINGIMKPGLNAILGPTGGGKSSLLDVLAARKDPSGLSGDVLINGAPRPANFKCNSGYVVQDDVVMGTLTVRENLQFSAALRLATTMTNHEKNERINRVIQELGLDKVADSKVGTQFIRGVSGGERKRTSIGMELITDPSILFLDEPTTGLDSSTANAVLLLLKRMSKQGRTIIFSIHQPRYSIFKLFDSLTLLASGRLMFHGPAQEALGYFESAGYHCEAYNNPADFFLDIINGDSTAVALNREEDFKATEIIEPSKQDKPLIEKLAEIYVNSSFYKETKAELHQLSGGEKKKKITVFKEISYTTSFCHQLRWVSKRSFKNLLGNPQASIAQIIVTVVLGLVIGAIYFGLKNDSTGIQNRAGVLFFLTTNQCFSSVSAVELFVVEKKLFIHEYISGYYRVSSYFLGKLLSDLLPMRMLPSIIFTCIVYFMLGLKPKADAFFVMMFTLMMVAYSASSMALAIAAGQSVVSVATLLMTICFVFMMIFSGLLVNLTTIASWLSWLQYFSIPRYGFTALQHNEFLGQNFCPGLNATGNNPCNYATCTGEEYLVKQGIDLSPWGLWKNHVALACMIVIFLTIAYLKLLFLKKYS
Glyceraldehyde-3-phosphate dehydrogenase (Homo sapiens), sequence (P04406 whole entry, looked up): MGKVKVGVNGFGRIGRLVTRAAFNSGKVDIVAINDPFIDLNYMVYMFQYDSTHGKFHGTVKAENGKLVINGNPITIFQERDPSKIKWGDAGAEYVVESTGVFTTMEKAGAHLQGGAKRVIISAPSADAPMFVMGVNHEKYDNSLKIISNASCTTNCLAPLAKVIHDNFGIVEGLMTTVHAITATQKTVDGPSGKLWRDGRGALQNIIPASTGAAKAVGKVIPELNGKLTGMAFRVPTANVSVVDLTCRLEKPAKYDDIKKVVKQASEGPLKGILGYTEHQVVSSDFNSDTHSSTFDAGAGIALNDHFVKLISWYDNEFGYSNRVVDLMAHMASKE

Clc1cccc(C(Cl)(Cl)Cl)n1
inactive: [1] | [2] | [3] | [4] | [5] | [6] | [7] | [8] | [9]

Cc1c(COC(=O)[C@@H]2[C@H](/C=C(\Cl)C(F)(F)F)C2(C)C)cccc1-c1ccccc1
inactive: [1] | [2] | [3] | [5] | [6] | [11] | [12]
active: [10] 20 µM | [7] 5.45 µM

COP(=S)(OC)SCn1nnc2ccccc2c1=O
active: [13] 4.19 µM | [2] 0.409 µM | [6] 6.38 µM | [15] 49.6 µM
inactive: [1] | [3] | [5] | [14] | [7] | [12]

CCOc1nc(C(Cl)(Cl)Cl)ns1
active: [2] 5.52 µM | [10] 3.97 µM | [16] 9.92 µM
inactive: [1] | [4] | [6] | [11] | [8] | [12] | [9]

Cc1nc(N(C)C)nc(OC(=O)N(C)C)c1C
inactive: [1] | [10] | [4] | [6] | [12] | [9]
active: [13] 5.26 µM | [2] 3.27 µM

N#Cc1c(Cl)cccc1Cl
inactive: [1] | [3] | [6] | [7] | [12]
active: [13] 1.44 µM

CC(C)=CC1C(C(=O)OCc2coc(Cc3ccccc3)c2)C1(C)C (stereo unspecified)
active: [13] 20 µM
inactive: [2] | [3] | [4] | [5] | [6] | [7] | [9]

CC(C)Oc1cccc(NC(=O)c2ccccc2C(F)(F)F)c1
inactive: [1] | [6] | [7]
active: [13] 5.34 µM | [2] 7.17 µM | [3] 0.000858 µM | [12] 71.1 µM

Clc1nc(Cl)nc(Nc2ccccc2Cl)n1
inactive: [13] | [2] | [3] | [4] | [5] | [6] | [12] | [9]

CCCCC(O)(Cn1cncn1)c1ccc(Cl)cc1Cl (stereo unspecified)
inactive: [1] | [3] | [6] | [7]
active: [2] 3.97 µM | [10] 20 µM | [8] 78.9 µM | [16] 76.5 µM

COCc1cnc(C2=NC(C)(C(C)C)C(=O)N2)c(C(=O)O)c1 (stereo unspecified)
not listed: [1] | [3] | [5] | [10] | [11] | [14] | [15]
inactive: all other assays above

Nc1c(Cl)c(F)nc(OCC(=O)O)c1Cl
inactive: [13] | [1] | [2] | [3] | [10] | [5] | [6] | [7] | [11]

N#CN=C1SCCN1Cc1ccc(Cl)nc1
inactive: [1] | [2] | [3] | [5] | [6] | [7] | [8] | [16] | [12]

OC(c1ccc(Cl)cc1)(c1ccc(Cl)cc1)C(Cl)(Cl)Cl
active: [10] 20 µM
inactive: [1] | [2] | [3] | [5] | [6] | [7] | [9]

COP(=O)(OC)O/C(C)=C/C(=O)N(C)C
inactive: [13] | [1] | [2] | [3] | [4] | [5] | [6] | [7]

CCOc1cc(C(C)(C)C)ccc1C1COC(c2c(F)cccc2F)=N1 (stereo unspecified)
inactive: [1] | [3] | [5] | [6] | [12] | [9]
active: [2] 20 µM | [7] 7.73 µM

CO/N=C(/C1=NOCCO1)c1ccccc1Oc1ncnc(Oc2ccccc2Cl)c1F
active: [13] 1.89 µM | [8] 9.72 µM | [16] 18.2 µM | [9] 3.17 µM
inactive: [1] | [2] | [3] | [5] | [6] | [7]

CSC(=O)c1c(C(F)F)nc(C(F)(F)F)c(C(=O)SC)c1CC(C)C
inactive: [1] | [3] | [5] | [6] | [7] | [9]
active: [13] 0.416 µM | [2] 6.64 µM | [10] 20 µM | [14] 11.8 µM
